According to ChEMBL document CHEMBL3988442, “University of Dundee, Small-Polar-MMV Screening Library” (2021):
In all, about 48,000 compounds went through this assay and about 13,000 (27%) showed an effect of 50% or more. The list shows a part of the results.

system: Wolbachia pipientis; assay: Anti-Wolbachia Cell-Based Screen; type: functional; parameters: scale not given: in the data most compounds retested in dose-response had high values; details: 5 µM

Point of comparison: `CN1CC2(CCCN(Cc3cccc(CCN)c3)C2)OC1=O` (stereo not given), “Percent Effect” value 105.3%. Against it:
- Cl.Cl.O=C(NC[C@H]1OC[C@@H](NC2CCNCC2)[C@@H]1O)C1CCCC1 — lower, -10.79%
- O=C(C1CC1)N1C[C@@H](F)[C@@H](OCc2nc3ccccc3[nH]2)C1 — lower, -5.445%
- CC(=O)N1CCO[C@H]2[C@H](OCCCn3cccn3)CC[C@@H]21.O=C(O)C(F)(F)F — higher, 121.4%
- O=C(C1CCOCC1)N1CCO[C@H]2[C@H](Oc3ccccn3)CC[C@@H]21.O=C(O)C(F)(F)F — lower, -40.04%
- O=C(N1CCCC1)N1CCO[C@H]2[C@@H](OCc3cccnc3)CC[C@@H]21.O=C(O)C(F)(F)F — lower, -4.224%
- O=C(CC1CC1)N1CCO[C@H]2[C@H](OCCCn3cccn3)CC[C@@H]21.O=C(O)C(F)(F)F — lower, 104.8%
- CCS(=O)(=O)N1CCO[C@H]2[C@H](OCCCn3cccn3)CC[C@@H]21.O=C(O)C(F)(F)F — lower, 3.946%
- O=C(C1CCC1)N1CCO[C@H]2[C@H](OCCCn3cccn3)CC[C@@H]21.O=C(O)C(F)(F)F — lower, 102.2%
- Cn1cccc1C(=O)N1CCO[C@H]2[C@H](OCc3cccnc3)CC[C@@H]21.O=C(O)C(F)(F)F — lower, -1.301%
- CCOCC(=O)NCC(Cc1cccc(F)c1)n1cccc1 (stereo not given) — lower, 6.887%
- CS(=O)(=O)CCCNC(=O)Nc1sc2ccccc2c1Cl — lower, -10.11%
- COc1cc(C#N)ccc1OC12CCCN(CC1)C2 (stereo not given) — higher, 107.4%
- COC(=O)c1ccc(Cn2cccc(C(F)(F)F)c2=O)c(OC)c1 — lower, 9.312%
- COCC1CCN(CCOc2ccc(C#N)cc2OC)CC1 — lower, -11.6%
- COc1cc(C#N)ccc1OCCN1CCC(n2ccnc2)CC1 — lower, 7.917%
- COc1cc(C(C)=O)ccc1OCCNCc1ccco1.Cl — lower, -30.68%
- COC(=O)c1ccc(Cn2nc(C)cc2C)c(OC)c1 — lower, -3.306%
- COc1cc(C(C)=O)ccc1OC12CCCN(CC1)C2 (stereo not given) — higher, 108.8%
- COc1cc(C(C)=O)ccc1SCC(=O)Nc1ccc(C)cn1 — lower, -18.24%
- COC(=O)c1ccc(OC)c(OC23CCCN(CC2)C3)c1 (stereo not given) — lower, 94.41%
- CCNC(=O)Nc1cccc(F)c1C(=O)NC1CCCC1 — lower, 2.869%
- CC(C)CC(C#N)NC(=O)COC1CCCCC1 (stereo not given) — lower, -4.996%
- Cn1ccc(CN2CCCC23CCN(Cc2nccn2C)CC3)n1.O=C(O)C(F)(F)F.O=C(O)C(F)(F)F — lower, 97.85%
- CN(C)CCN1CCCC12CCN(Cc1nccn1C)CC2.O=C(O)C(F)(F)F.O=C(O)C(F)(F)F.O=C(O)C(F)(F)F — higher, 106.1%
- Cc1ccc(NC2COC3(CCN(Cc4ccn(C)n4)CC3)C2)nn1.O=C(O)C(F)(F)F (stereo not given) — lower, -6.198%
- CC(C)COC1CC2(CCN(Cc3nccn3C)CC2)C1.O=C(O)C(F)(F)F — lower, -0.08907%
- Cn1ccc(CN2CCC3(CCCN3CC3CC3)CC2)n1.O=C(O)C(F)(F)F.O=C(O)C(F)(F)F — lower, 89.46%
- O=C(O)C(F)(F)F.O=C(O)C(F)(F)F.c1csc(CN2CCC3(CCCN3CC3CC3)CC2)n1 — lower, 0.06996%
- Cn1ccnc1CN1CCC2(CCCN2c2ncccn2)CC1.O=C(O)C(F)(F)F — lower, -8.541%
- Cc1cnc(N2C[C@@H]3[C@@H](C(=O)NCC(C)C)CCS(=O)(=O)[C@@H]3C2)nc1 — lower, -2.009%
- Cc1cnc(N2C[C@@H]3[C@@H](C(=O)NC(C)C)CCS(=O)(=O)[C@@H]3C2)nc1 — lower, -24.89%
- CCc1cnc(N2C[C@H]3CCCC(N(C)Cc4ccccn4)[C@H]3C2)nc1 (stereo not given in full) — lower, -24.97%
- CCc1cnc(N2C[C@@H]3[C@@H](C(=O)NCC(C)C)CCS(=O)(=O)[C@@H]3C2)nc1 — lower, -5.453%
- CN(C)C(=O)[C@H]1CCS(=O)(=O)[C@@H]2CN(c3ncccn3)C[C@H]12 — lower, 99.37%
- CCc1cnc(N2C[C@@H]3[C@@H](C(=O)N(C)C)CCS(=O)(=O)[C@@H]3C2)nc1 — higher, 108.3%
- CC(C)NC(=O)[C@H]1CCS(=O)(=O)[C@@H]2CN(c3ncc(F)cn3)C[C@H]12 — lower, -13.53%
- CN(C)C[C@@H]1CCC[C@@H]2CN(c3ncccn3)C[C@@H]21.O=C(O)C(F)(F)F — lower, 2.797%
- CCc1cnc(N2C[C@@H]3[C@@H](C(=O)NC(C)C)CCS(=O)(=O)[C@@H]3C2)nc1 — lower, -2.445%
- CC(C)CNC(=O)[C@H]1CCS(=O)(=O)[C@@H]2CN(c3ncccn3)C[C@H]12 — lower, 91.22%
- CC(C)NC(=O)[C@H]1CCS(=O)(=O)[C@@H]2CN(c3ncccn3)C[C@H]12 — lower, -3.711%
- CN(C)C(=O)[C@H]1CCS(=O)(=O)[C@@H]2CN(c3ncc(F)cn3)C[C@H]12 — lower, 102%
- CC(=O)CCC(=O)N1CCC2(CC1)N=C(CCC(C)C)NC2=O — lower, -5.676%
- CC(C)(C)OC(=O)N1CCC(C(=O)NC2CCS(=O)(=O)C2)CC1 (stereo not given) — lower, 6.733%
- COc1ccc(C(=O)N2CCC(C3CCN(c4ncccn4)CC3)C2)o1 (stereo not given) — lower, -7.407%
- O=C(O)C(F)(F)F.O=C(c1ccco1)N1C[C@H]2CCCN(Cc3cccs3)[C@H]2C1 — lower, -3.839%
- O=C([C@@H]1CCS(=O)(=O)[C@@H]2CN(c3ncccn3)C[C@@H]21)N1CCOCC1 — lower, 104.7%
- CN1CCN(C(=O)[C@@H]2CCO[C@@H]3CCN(c4ncccn4)C[C@@H]32)CC1 — lower, -8.422%
- COc1ccc(/C=C/CN2CCC3(C2)CN(C)C(=O)O3)cc1 (stereo not given) — lower, -32.82%
- COc1cccc(CN2CCCC3(CCN(C(CO)CO)C3)C2)c1 (stereo not given) — lower, -0.6359%
- CN1CC2(CCCN(Cc3ccc(Oc4ccccc4)cc3)C2)OC1=O (stereo not given) — lower, 64.08%
- CN1CC2(CCCN(Cc3ccccc3OCC(=O)O)C2)OC1=O (stereo not given) — lower, 0.6132%
- COc1ccc(/C=C/CN2CCCC3(C2)CN(C)C(=O)O3)cc1 (stereo not given) — lower, -36.85%
- CN1CC2(CCCN(Cc3cccc(Oc4ccccc4)c3)C2)OC1=O (stereo not given) — higher, 123.2%
- CN(C)CCOc1cccc(CN2CCCC3(C2)CN(C)C(=O)O3)c1 (stereo not given) — lower, 103.2%
- Cc1cc(C)c2[nH]c(=O)c(CN3CCCC4(C3)CN(C)C(=O)O4)cc2c1 (stereo not given) — lower, -2.953%
- CN1CC2(CCCN(c3cc(N4CCCCC4)ncn3)C2)OC1=O (stereo not given) — lower, -3.477%
- O=C1NC[C@@]2(C(=O)O)CN(Cc3cccc(Oc4ccccc4)c3)C[C@@H]12 — lower, -29.67%
- CN1CC2(CCCN(c3cnccn3)C2)OC1=O (stereo not given) — lower, 1.527%
- CCOCCCC(=O)NCc1ccnc(N2CCN(C)CC2)c1 — lower, 8.829%
- CN(Cc1ccc(F)cc1C#N)CC(F)(F)F — lower, -4.053%
- CC(C)(C)CCN1CCN(c2snc(Cl)c2C#N)CC1 — lower, -4.564%
- CC(C)(NC(=O)c1coc(COc2cccc(F)c2)n1)C(N)=O — lower, 11.65%
- COCc1cc(CNC(=O)c2cccc3c2OCC3)n[nH]1 — lower, -6.489%
- CCCN1CCCN(CCCOc2cccc(C#N)c2)CC1 — lower, 7.264%
- N#CCCN(C(=O)CN1CCCC1c1ccsc1)c1ccccc1F (stereo not given) — lower, -4.506%
- CCS(=O)(=O)N1CCn2c(COCC3CCOCC3)cnc2C1C (stereo not given) — lower, -1.918%
- CN(C)C(=O)NCc1cc2n(n1)CCCN(C[C@H]1[C@@H]3CNC[C@@H]31)C2 — lower, -16.67%
- O=C(CC1CCCO1)NCc1ccccc1Cn1cncn1 (stereo not given) — lower, 0.9316%
- CC1CN(C)c2ccccc2CN1C(=O)c1cc[nH]c(=O)c1 (stereo not given) — lower, -17.5%
- CC1CN(C)c2ccccc2CN1C(=O)c1ccc[nH]1 (stereo not given) — lower, -9.61%
- CCc1cc(CNC(=O)N2Cc3ccccc3N(C)CC2C)[nH]n1 (stereo not given) — lower, 5.505%
- Cc1cc(=O)[nH]cc1C(=O)N1Cc2ccccc2N(C)CC1C (stereo not given) — lower, 102.2%
- CC1CN(C)c2ccccc2CN1C(=O)c1ccncc1F (stereo not given) — lower, -16.77%
- CCC1CN(C)c2ccccc2CN1C(=O)c1c[nH]c(=O)cc1C (stereo not given) — higher, 123.4%
- COCc1ccc(C(=O)N2CC[C@H](O)[C@@H](n3ccnc3)CC2)cc1 — higher, 113.2%
- CC(C(=O)N1CCN(C(=O)c2ccc(F)cc2)CC1)n1ccnc1 (stereo not given) — lower, -9.233%
- COCc1ccc(C(=O)N2CCN(CCS(C)(=O)=O)CC2)cc1 — lower, 1.51%
- O=C(c1ccc(-n2ccnc2)cc1)N1CCCC1 — lower, 15.67%
- COCc1ccc(C(=O)N2CCCN(C(=O)OCC(C)C)CC2)cc1 — lower, 6.896%
- CC(C)Oc1ccc(C(=O)N2CC[C@H](O)[C@@H](n3ccnc3)CC2)cc1 — higher, 122.3%
- CS(=O)(=O)CCSC1CCN(c2ccccc2F)C1=O (stereo not given) — lower, -0.4258%
- CC(C)N1CCC(C(=O)N[C@H](C(=O)O)c2cccc(F)c2F)CC1 — lower, 23.96%
- O=C(c1coc2ccccc12)N1CCCC(O)(CO)CC1 (stereo not given) — lower, -11.92%
- Cn1c(CO)cnc1SC(C(N)=O)c1ccccc1 (stereo not given) — lower, -6.292%
- COCCN(CCC#N)S(=O)(=O)c1ccc(F)cc1F — lower, 3.199%
- COc1cccc(OCCNS(C)(=O)=O)c1 — lower, 78.58%
- COc1cccc(CNCCc2cccc(C(N)=O)c2)c1 — lower, -2.153%
- COc1ccc(S(=O)(=O)C(C)C(=O)NCCOc2cccc(C)c2)cc1 (stereo not given) — lower, 1.494%
- Cc1cccc(OCC(=O)NS(=O)(=O)Cc2ccccc2)c1 — lower, 1.498%
- CS(=O)(=O)c1ccc(OCCNCc2cccc(O)c2)cc1 — lower, -6.003%
- O=C(CCOc1ccccc1)NS(=O)(=O)Cc1ccccc1 — lower, -5.15%
- COc1cccc(OCCNCc2ccccc2)c1.O=C(O)C(=O)O — higher, 105.9%
- CC(=O)NCCOc1cccc(Br)c1 — lower, 0.6269%
- COc1cccc(OCCNS(=O)(=O)Cc2ccccc2)c1 — lower, 102.8%
